PubChem BioAssay (NCATS)
Inconclusive results are not listed. Calls of active or inactive are those of the source. Calls follow the shape of the dose curve; as a rule, active = well fitted curve in the direction sought with a large enough effect; inconclusive = small, poorly fitted or top-dose-only effect, or another doubt; inactive = no such curve, though single readings can be large; an effect the other way counts as inactive or inconclusive.

Assays:
[1] = qHTS of pediatric cancer cell lines to identify multiple opportunities for drug repurposing: Primary screen for RD cells (AID 1347104); details: RD rhabdomyosarcoma viability, CellTiter-Glo luminescence, 48 h; series mostly up to 46 µM; also: nearly all actives have a fitted effect of over 55% in size
Summary of the method: (§1)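 Plated cells (500-1,000 per well, growth media) were allowed to settle for 5 hours, treated with compound dilutions for 48 hours, then lysed with CellTiter-Glo for 15 min at room temperature before luminescence reading.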

[2] = qHTS of pediatric cancer cell lines to identify multiple opportunities for drug repurposing: Primary screen for MG 63 (6-TG R) cells (AID 1347105); details: MG 63 (6-TG R) viability, CellTiter-Glo, 48 h; series mostly up to 46 µM; also: nearly all actives have a fitted effect of over 50% in size
Summary of the method: as §1

[3] = qHTS of pediatric cancer cell lines to identify multiple opportunities for drug repurposing: Primary screen for control Hh wild type fibroblast cells (AID 1347106); details: Hh wild-type fibroblast viability, CellTiter-Glo luminescence, 48 h; series mostly up to 46 µM;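 also: a drop in luminescence marks cytotoxicity and a rise apparent proliferation; nearly all actives have a fitted effect of over 55% in size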
Summary of the method: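 Viability after 48 h compound treatment at 37C, 500-1,000 cells/well, read as ATP luminescence with CellTiter-Glo. Primary screens used 11-point (MIPE, 0.78 nM-46 µM) or 8-point (NPC, 0.59 nM-46 µM) final concentrations; follow-up screens used 11-point dilutions.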

[4] = qHTS of pediatric cancer cell lines to identify multiple opportunities for drug repurposing: Primary screen for Rh30 cells (AID 1347107); details: Rh30 rhabdomyosarcoma viability, CellTiter-Glo luminescence, 48 h; series mostly up to 46 µM; also: nearly all actives have a fitted effect of over 75% in size
Summary of the method: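 Cells (500-1,000/well) rested 5 h, then received compounds for 48 h; metabolically active cells were measured by CellTiter-Glo luminescence. Final concentrations spanned up to 46 µM (MIPE, 11-point) or 0.59 nM-46 µM (NPC, 8-point) in primary screens, 11-point in follow-ups.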

[5] = qHTS of pediatric cancer cell lines to identify multiple opportunities for drug repurposing: Primary screen for Rh41 cells (AID 1347108); details: Rh41 rhabdomyosarcoma viability, CellTiter-Glo luminescence, 48 h; series mostly up to 46 µM;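 also: luminescence drop marks cytotoxic hits; nearly all actives have a fitted effect of over 70% in size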
Summary of the method: as §1

Measured: Potency

NC(=O)COCCN1CCN(C(c2ccccc2)c2ccc(Cl)cc2)CC1 (stereo not given)
inactive: [1] | [2] | [3] | [4] | [5]

c1ccc2c(c1)CCc1ccccc1N2
inactive: [1] | [2] | [3] | [4] | [5]

CCOC(=O)CN1CCCC1=O
inactive: [1] | [2] | [3] | [4] | [5]

O=C(CCCCC(=O)Nc1c(I)cc(I)c(C(=O)O)c1I)Nc1c(I)cc(I)c(C(=O)O)c1I
inactive: [1] | [2] | [3] | [4] | [5]

Nc1ccc([N+](=O)[O-])c(C(F)(F)F)c1
inactive: [1] | [2] | [3] | [4] | [5]

Nc1nnnn1-c1ccccc1
inactive: [1] | [2] | [3] | [4] | [5]

O=C(CCCCCCCCC#CI)Oc1ccccc1
inactive: [1] | [2] | [3] | [4] | [5]

Cc1cnc(NS(=O)(=O)c2ccc(N)cc2)nc1
inactive: [1] | [2] | [3] | [4] | [5]

OC(CCCN1CCCCC1)(c1ccccc1)c1ccccc1
inactive: [1] | [2] | [3] | [4] | [5]

CC(C)(C)C(O)/C=C/c1ccc2c(c1)OCO2 (stereo not given)
inactive: [1] | [2] | [3] | [4] | [5]

CC(C)NCCCC1(C(N)=O)c2ccccc2-c2ccccc21
inactive: [1] | [2] | [3] | [4] | [5]

C/C(=N/NC(=O)c1ccncc1)C(=O)O
inactive: [1] | [2] | [3] | [4] | [5]

Cc1ccc(C(=O)C(=O)O)cc1C
inactive: [1] | [2] | [3] | [4] | [5]

CCOC(=O)c1ccc(NC(=O)CN2CCCCC2)cc1
inactive: [1] | [2] | [3] | [4] | [5]

C1=CC2C3C=CC(C3)C2C1 (stereo not given)
inactive: [1] | [2] | [3] | [4] | [5]

COc1c(N2C[C@@H]3CCCN[C@@H]3C2)c(F)cc2c(=O)c(C(=O)O)cn(C3CC3)c12
inactive: [1] | [2] | [3] | [4] | [5]

CN1CCCN=C1/C=C/c1cccs1
inactive: [1] | [2] | [3] | [4] | [5]

CN1CCC(=C2c3ccccc3CCc3cccnc32)CC1
inactive: [1] | [2] | [3] | [4] | [5]

O=C(O)Cc1ccccc1Oc1ccc(Cl)cc1Cl
inactive: [1] | [2] | [3] | [4] | [5]

CN1Cc2cc(C(=O)N3CCC(C4CCNCC4)CC3)ccc2N[C@@H](CC(=O)O)C1=O
inactive: [1] | [2] | [3] | [4] | [5]

COCCOCC(OC)OC
inactive: [1] | [2] | [3] | [4] | [5]

COc1cc(C(=O)OC(COCCC(C)C)CN2CCOCC2)cc(OC)c1OC (stereo not given)
inactive: [1] | [2] | [3] | [4] | [5]

CCC(C(=O)NC(=O)NC(C)=O)c1ccccc1 (stereo not given)
inactive: [1] | [2] | [3] | [4] | [5]

COc1cc(NS(=O)(=O)c2ccc(N)cc2)nc(C)n1
inactive: [1] | [2] | [3] | [4] | [5]

CO/N=C(\C(=O)O)c1csc(NC(=O)CCl)n1
inactive: [1] | [2] | [3] | [4] | [5]

CC(CC(C#N)(c1ccccc1)C(C)C)N(C)C (stereo not given)
inactive: [1] | [2] | [3] | [4] | [5]

O=C(OCC1(COC(=O)c2cccnc2)CCCC(COC(=O)c2cccnc2)(COC(=O)c2cccnc2)C1O)c1cccnc1
inactive: [1] | [2] | [3] | [4] | [5]

CN1CCN(N)CC1
inactive: [1] | [2] | [3] | [4] | [5]

CC1(C)O[C@@H]2C[C@H]3[C@@H]4C[C@H](F)C5=CC(=O)C=C[C@]5(C)[C@@]4(F)[C@@H](O)C[C@]3(C)[C@]2(C(=O)CO)O1
inactive: [1] | [2] | [3] | [4] | [5]

CC1(C)OC(=O)Nc2ccc(Br)cc21
inactive: [1] | [2] | [3] | [4] | [5]

O=C1CCCc2c(O)cccc21
inactive: [1] | [2] | [3] | [4] | [5]

CCCCCC[C@@H](CCC)C(=O)O
inactive: [1] | [2] | [3] | [4] | [5]

O=C(O)[C@@H](O)[C@H](O)[C@H](O)[C@@H](O)C(=O)O
inactive: [1] | [2] | [3] | [4] | [5]

CC(C)=CCC/C(C)=C/CC/C(C)=C/CCC(=O)OC/C=C(\C)CCC=C(C)C
inactive: [1] | [2] | [3] | [4] | [5]

O=C(O)CCC(=O)OC[C@@H](NC(=O)C(Cl)Cl)[C@H](O)c1ccc([N+](=O)[O-])cc1
inactive: [1] | [2] | [3] | [4] | [5]

COc1ccc2nc(SCc3ncc(C)c(OC)c3C)[nH]c2c1
inactive: [1] | [2] | [3] | [4] | [5]

CCCc1ncc(C(=O)O)s1
inactive: [1] | [2] | [3] | [4] | [5]

O=C1CC(c2ccc(Cl)cc2)CC(=O)N1
inactive: [1] | [2] | [3] | [4] | [5]

CC(C)(C)c1ccc(C(=O)CCCCl)cc1
inactive: [1] | [2] | [3] | [4] | [5]

CN1C(=O)CC(C)(c2ccccc2)C1=O (stereo not given)
inactive: [1] | [2] | [3] | [4] | [5]

COC(=O)c1cc(Cl)c(NC(C)=O)cc1OC
inactive: [1] | [2] | [3] | [4] | [5]

COc1cc(C(=O)NC2CCCNC2)cc(OC)c1OC (stereo not given)
inactive: [1] | [2] | [3] | [4] | [5]

CCCC(=O)OCOC(=O)C1=C(C)NC(C)=C(C(=O)OC)C1c1cccc(Cl)c1Cl (stereo not given)
inactive: [1] | [2] | [3] | [4] | [5]
